Measured values published in PubChem BioAssay (EPA / NIEHS).
Activity calls are given as the source filed them. Rule for the calls: active = hit-call score of the fitted dose curve at least 0.9, where 1 is the maximum; inactive = score below 0.9.

What follows are molecules tested on cysteine-aspartic acid protease (CASP8), CASP8 (gene 841) (assay: LTEA_HepaRG_CASP8: Life Technologies and Expression Analysis (LTEA) Assay for cysteine-aspartic acid protease (CASP8) using HepaRG (AID 2283480)). Conditions: mRNA level, 48 h; actives raise or lower the signal.
Procedure: LTEA_HepaRG is a cell based, multiplexed-readout assay that uses HepaRG, a human liver cell line, with measurements taken at 48 hours after chemical dosing on a 96-well plate.LTEA_HepaRG_CASP8 is one of 102 assay component(s) measured in the LTEA HepaRG cell culture assay. It is a marker of Cell proliferation, survival, death.Data from the assay component LTEA_HepaRG_CASP8 was analyzed into 1 endpoint. This assay endpoint, LTEA_HepaRG_CASP8, was analyzed with bidirectional fitting relative to DMSO as the negative control and baseline of activity. Using a type of inducible reporter, measures of mRNA induction for gain or loss-of-signal activity can be used to understand regulation of transcription factor activity. To generalize the intended target to other relatable targets, this assay endpoint is annotated to the protease intended target family, where the subfamily is cysteine protease.
A total of 1060 chemcials from the ToxCast library were tested in eight-point concentration-response experiments. Cell culture and cytotoxicity assays were conducted at Thermo Fisher Scientific's Custom Services facility (Madison, WI). A single lot of human HepaRG cells (Thermo Fisher Scientific, Frederick, MD) was used for the cell culture experiments. 96-well format collagen type I coated plates of human HepaRG cells were prepared using established methods. Briefly, cryopreserved HepaRG cells were thawed, plated at a density of approximately 100,000 cells/well in HepaRG Thaw, Plate, and General Purpose media (HPRG770, Thermo Fisher Scientific), and incubated for 48 hours. 0.5% DMSO was selected as vehicle control to balance the requisite need of DMSO in HepaRG cultures to maintain differentiation (for example, baseline metabolism, proportions of hepatocytes vs. cholangiocytes), while enabling further hepatic receptor pathway activation (for example, PXR and CAR) in response to chemical exposure. 48 hours after plating, the culture medium was replaced with HepaRG Serum-Free Incudtion Media. Cells were exposed to each test chemical in duplicate and maintained in CO2 incubators for another 48 hours. Chemical plates were thawed to room temperature and 200x concentrations of treatment groups were prepared. 8-point conentration-reponse curves were made with the highest exposure at 100 uM, followed by half-log dilutions, all in 0.5% DMSO. Each test plate contained variouse controls, induction positive controls (1mM phenobarbital), cytotoxicity positive controls ([…] aflatoxin B1), vehicle controls (0.5% DMSO), and total lysis controls (0.5% DMSO). Cell morphology images were taken using an Essen IncuCyte FLR automated microscope, with six 96-well plates imaged in about 24 minutes. Images were captured and exported and JPEG files. Spent culture media was transfered to black-well plates for the LDH assay, and remaining media was sorted at -80 C for later use. Cells were treated with RLT buffer and frozen until shipped for gene expression analysis. Total RNA was isolated from the cell suspension in 75 uL of Buffer RLT (Qiagen, Germantown, MD 20874) by Quintiles/Expression Analysis (Durham, NC) using a custom isolation procedure. Total RNA from each plate well was transferred to a preamplification plate. Fluidigm's 96.96 Dynamic ArrayTM (Fluidigm, Amsterdam, the Netherlands) technology was used for gene expression analyses by quantitative reverse transcription polymerase chain reaction (qRT-PCR, performed by Quintiles/Expression Analysis, Durham, NC)89. Standard TaqManTM Assays (Applied Biosystems/ThermoFisher Scientific, Foster City, CA) were used to assess the expression of 93 genes selected based on their selectivity and sensitivity to important hepatic receptors known to be modulated by environmental chemicals; importance in human hepatocyte functionality; and hepatotoxicity. […]

Row | SMILES | outcome | AC50
1 | CCC(C)(C)C(=O)O[C@H]1C[C@@H](C)C=C2C=C[C@H](C)[C@H](CC[C@@H]3C[C@@H](O)CC(=O)O3)[C@H]21 | inactive | 
2 | Nc1nc2ncc(CNc3ccc(C(=O)N[C@@H](CCC(=O)O)C(=O)O)cc3)nc2c(=O)[nH]1 | inactive | 
3 | CCCCCCCCCCCCCCCO | inactive | 
4 | Cc1ccc(C)c(O)c1 | inactive | 
5 | C=CCCCCCCCCC(=O)O | inactive | 
6 | Cn1c(=O)c2c(ncn2C)n(C)c1=O | inactive | 
7 | COc1ccc2sc(C(=O)Nc3nnn[nH]3)c(OC(C)C)c2c1 |  | 39.2 µM (active)
8 | On1ccccc1=S | inactive | 
9 | COCCOCCOCCOC | inactive | 
10 | Clc1nc(Cl)c(Cl)c(Cl)c1Cl | inactive | 
11 | Cc1ccc(S(=O)(=O)O)cc1C | inactive | 
12 | O=C(O)c1cc(N=Nc2ccc(S(=O)(=O)Nc3ccccn3)cc2)ccc1O | inactive | 
13 | CC[C@H](C)C(=O)O[C@H]1C[C@@H](C)C=C2C=C[C@H](C)[C@H](CC[C@@H]3C[C@@H](O)CC(=O)O3)[C@H]21 | inactive | 
14 | O=C1CCC(N2C(=O)c3ccccc3C2=O)C(=O)N1 (stereo not given) | inactive | 
15 | COc1cccc(-c2ccc(/C=C\CN3CCCCCC3)cc2Cl)c1 | inactive | 
16 | COc1ccc(/C=C/S(=O)(=O)NC(=O)c2ccc(C)cc2Cl)cc1 | inactive | 
17 | CCNc1ccccc1 | inactive | 
18 | CCOCCOCCOCCO | inactive | 
19 | CNS(=O)(=O)c1cc(C(=O)N2CCC(CCN3C4CCC3CC(n3c(C)nc5ccccc53)C4)(c3cccc(F)c3)CC2)c(Cl)cc1F (stereo not given) | inactive | 
20 | CC[C@H]1OC(=O)[C@H](C)[C@@H](O[C@H]2C[C@@](C)(OC)[C@@H](O)[C@H](C)O2)[C@H](C)[C@@H](O[C@@H]2O[C@H](C)C[C@H](N(C)C)[C@H]2O)[C@](C)(O)C[C@@H](C)C(=O)[C@H](C)[C@@H](O)[C@]1(C)O | inactive | 

Row | SMILES | outcome | AC50
21 | CC(C)CC(C)(O)C#CC(C)(O)CC(C)C (stereo not given) | inactive | 
22 | CCCCCCCCCCCCc1ccccc1 | inactive | 
23 | O=c1n(CC2CO2)c(=O)n(CC2CO2)c(=O)n1CC1CO1 (stereo not given) | inactive | 
24 | CC(=O)OCCC(C)C | inactive | 
25 | Cc1ccc(N)cc1O | inactive | 
26 | CC(O)CN(CCN(CC(C)O)CC(C)O)CC(C)O (stereo not given) | inactive | 
27 | CN(C)c1ccc(Cc2ccc(N(C)C)cc2)cc1 | inactive | 
28 | O=C(O)CC(O)C(=O)O (stereo not given) | inactive | 
29 | CCCCCCc1ccc(O)cc1O | inactive | 
30 | CC(C)CCCCCCCOC(=O)CCCCC(=O)OCCCCCCCC(C)C | inactive | 
31 | Cc1c(-c2cccnc2)c2ccccc2n1CCCCC(=O)O | inactive | 
32 | CCCCCCCCO | inactive | 
33 | Cn1c(=O)cc(Oc2ccc(F)cc2F)c2cnc(NCC(C)(C)O)nc21 | inactive | 
34 | O=C(O)c1cccc(N(Cc2cccnc2)c2ccc(OC(F)F)c(OC(F)F)c2)c1 | inactive | 
35 | CC(C)=CCCC(C)CCO (stereo not given) | inactive | 
36 | CC(C)(O)c1coc(S(=O)(=O)NC(=O)Nc2c3c(cc4c2CCC4)CCC3)c1 | inactive | 
37 | C1N2CN3CN1CN(C2)C3 | inactive | 
38 | COC(=O)CC(=O)OC | inactive | 
39 | O=c1[nH]c2ccc(S(=O)CCN3CCC(Cc4ccc(F)cc4)CC3)cc2o1 (stereo not given) | inactive | 
40 | CC(=O)OC[C@H]1O[C@@](COC(C)=O)(O[C@H]2O[C@H](COC(C)=O)[C@@H](OC(C)=O)[C@H](OC(C)=O)[C@H]2OC(C)=O)[C@@H](OC(C)=O)[C@@H]1OC(C)=O | inactive | 
